# Source: PubChem BioAssay AID1159580 (chemical genetic matrix, 2015)
# The campaign covered roughly 5,500 compounds. About 2,000 (36%) were called active. Roughly 18% stayed inconclusive and do not appear here. The list shows a part of the results. Values without a mark were called inactive. Cut-off read from the data, not from the text of the source: active = normalized growth mostly below about 0.91 (no sharp cut-off); inconclusive = no clear call, values can overlap the other calls; inactive = mostly above about 0.92.
# Assay: chemical genetic growth profiling, strain panel (AID 1159580);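 note: tested at 20 µM; growth read once vehicle control cultures reached saturation at 30 °C; 1 = growth at the plate median or of vehicle wells; lower values mean less growth of the strain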
# Conditions: S. cerevisiae deletion strains, growth OD
# [1] = locus YAR019C, strain CDC15, hits give low values
# [2] = locus YBL105C, strain PKC1, hits give low values
# [3] = locus YBR135W, strain CKS1, hits give low values
# [4] = locus YBR136W, strain MEC1, hits give low values
# [5] = locus YBR160W, strain CDC28, hits give low values
# [6] = locus YDL017W, strain CDC7, hits give low values
# [7] = locus YDL028C, strain MPS1, hits give low values
# [8] = locus YDL101C, strain DUN1, hits give low values
# [9] = locus YDL108W, strain KIN28, hits give low values
# [10] = locus YDL132W, strain cdc53, hits give low values
# [11] = locus YDL214C, strain PRR2, hits give low values
# [12] = locus YDR052C, strain DBF4, hits give low values
# [13] = locus YDR054C, strain cdc34, hits give low values
# [14] = locus YDR226W, strain ADK1, hits give low values
# [15] = locus YDR477W, strain SNF1, hits give low values
# [16] = locus YER123W, strain YCK3, hits give low values
# [17] = locus YER133W, strain GLC7, hits give low values
# [18] = locus YFL009W, strain cdc4, hits give low values
# [19] = locus YFL029C, strain CAK1, hits give low values
# [20] = locus YFR003C, strain YPI1, hits give low values
# [21] = locus YFR019W, strain FAB1, hits give low values
# [22] = locus YFR028C, strain CDC14, hits give low values
# [23] = locus YGR040W, strain KSS1, hits give low values
# [24] = locus YGR052W, strain FMP48, hits give low values
# [25] = locus YGR092W, strain DBF2, hits give low values
# [26] = locus YHR030C, strain SLT2, hits give low values
# [27] = locus YHR079C, strain IRE1, hits give low values
# [28] = locus YHR082C, strain KSP1, hits give low values
# [29] = locus YHR205W, strain SCH9, hits give low values
# [30] = locus YIL147C, strain SLN1, hits give low values
# [31] = locus YJL095W, strain BCK1, hits give low values
# [32] = locus YJL128C, strain PBS2, hits give low values
# [33] = locus YJL157C, strain FAR1, hits give low values
# [34] = locus YJR016C, strain ILV3, hits give low values
# [35] = locus YJR066W, strain TOR1 (second series), hits give low values
# [36] = locus YJR066W, strain TOR1, hits give low values
# [37] = locus YKL048C, strain ELM1, hits give low values
# [38] = locus YKL067W, strain YNK1, hits give low values
# [39] = locus YKL101W, strain HSL1, hits give low values
# [40] = locus YKL193C, strain SDS22, hits give low values
# [41] = locus YKL203C, strain TOR2, hits give low values
# [42] = locus YLR113W, strain HOG1, hits give low values
# [43] = locus YLR133W, strain CKI1, hits give low values
# [44] = locus YLR403W, strain SFP1, hits give low values
# [45] = locus YML070W, strain DAK1, hits give low values
# [46] = locus YMR001C, strain CDC5, hits give low values
# [47] = locus YMR205C, strain PFK2 (second series), hits give low values
# [48] = locus YMR277W, strain FCP1, hits give low values
# [49] = locus YNL006W, strain LST8, hits give low values
# [50] = locus YNL020C, strain ARK1, hits give low values
# [51] = locus YNL161W, strain CBK1, hits give low values
# [52] = locus YNL183C, strain NPR1, hits give low values
# [53] = locus YNL207W, strain RIO2, hits give low values
# [54] = locus YNL222W, strain SSU72, hits give low values
# [55] = locus YNL307C, strain MCK1 (second series), hits give low values
# [56] = locus YOL078W, strain AVO1, hits give low values
# [57] = locus YOL136C, strain PFK27, hits give low values
# [58] = locus YOR061W, strain CKA2, hits give low values
# [59] = locus YOR119C, strain RIO1, hits give low values
# [60] = locus YOR231W, strain MKK1, hits give low values
# [61] = locus YOR329C, strain SCD5, hits give low values
# [62] = locus YPL031C, strain PHO85, hits give low values
# [63] = locus YPL153C, strain RAD53, hits give low values
# [64] = locus YPL204W, strain HRR25, hits give low values
# [65] = locus YPL209C, strain IPL1, hits give low values
# [66] = locus YPL256C, strain CLN2, hits give low values
# [67] = locus YPR025C, strain CCL1, hits give low values
# [68] = locus YPR106W, strain ISR1, hits give low values
# [69] = locus YPR111W, strain DBF20, hits give low values
# [70] = strain NNK1, hits give low values
# [71] = strain TSCII, hits give low values
structure (smiles),measurement,setting,value
COc1cc(NC(=S)NC(=O)c2ccccc2)c(OC)cc1Cl,normalized growth,[1],0.985
same,normalized growth,[2],0.995
same,normalized growth,[3],0.99
same,normalized growth,[4],0.99
same,normalized growth,[5],0.997
same,normalized growth,[6],0.998
same,normalized growth,[7],0.988
same,normalized growth,[8],0.998
same,normalized growth,[9],0.981
same,normalized growth,[10],1
same,normalized growth,[11],0.962
same,normalized growth,[12],0.996
same,normalized growth,[13],0.994
same,normalized growth,[14],0.996
same,normalized growth,[15],0.973
same,normalized growth,[16],0.963
same,normalized growth,[17],0.986
same,normalized growth,[18],0.994
same,normalized growth,[19],0.98
same,normalized growth,[20],0.998
same,normalized growth,[21],0.974
same,normalized growth,[22],1
same,normalized growth,[23],0.963
same,normalized growth,[24],1.04
same,normalized growth,[25],0.989
same,normalized growth,[26],0.949
same,normalized growth,[27],0.979
same,normalized growth,[28],1
same,normalized growth,[29],0.9
same,normalized growth,[30],0.993
same,normalized growth,[31],0.961
same,normalized growth,[32],0.971
same,normalized growth,[33],0.989
same,normalized growth,[34],1
same,normalized growth,[35],0.951
same,normalized growth,[36],0.997
same,normalized growth,[37],0.981
same,normalized growth,[38],0.974
same,normalized growth,[39],0.939
same,normalized growth,[40],1
same,normalized growth,[41],1.05
same,normalized growth,[42],0.91
same,normalized growth,[43],0.968
same,normalized growth,[44],0.941
same,normalized growth,[45],0.957
same,normalized growth,[46],0.995
same,normalized growth,[47],0.977
same,normalized growth,[48],1
same,normalized growth,[49],0.991
same,normalized growth,[50],0.977
same,normalized growth,[51],1
same,normalized growth,[52],0.981
same,normalized growth,[53],1
same,normalized growth,[54],0.992
same,normalized growth,[55],0.968
same,normalized growth,[56],0.999
same,normalized growth,[57],0.968
same,normalized growth,[58],0.953
same,normalized growth,[59],0.983
same,normalized growth,[60],0.962
same,normalized growth,[61],0.996
same,normalized growth,[62],0.971
same,normalized growth,[63],0.966
same,normalized growth,[64],0.986
same,normalized growth,[65],0.995
same,normalized growth,[66],0.959
same,normalized growth,[67],0.998
same,normalized growth,[68],0.989
same,normalized growth,[69],0.986
same,normalized growth,[70],0.981
same,normalized growth,[71],1
COc1cc(NC(=S)NNS(=O)(=O)c2ccc(C)cc2)c(OC)cc1Cl,normalized growth,[1],0.982
same,normalized growth,[2],0.974
same,normalized growth,[3],0.978
same,normalized growth,[4],0.971
same,normalized growth,[5],0.984
same,normalized growth,[6],0.984
same,normalized growth,[7],0.982
same,normalized growth,[8],0.976
same,normalized growth,[9],0.984
same,normalized growth,[10],0.974
same,normalized growth,[11],0.939
same,normalized growth,[12],0.986
same,normalized growth,[13],0.949
same,normalized growth,[14],0.974
same,normalized growth,[15],0.933
same,normalized growth,[16],0.921
same,normalized growth,[17],0.953
same,normalized growth,[18],0.982
same,normalized growth,[19],0.976
same,normalized growth,[20],0.985
same,normalized growth,[21],0.955
same,normalized growth,[22],0.968
same,normalized growth,[23],0.942
same,normalized growth,[24],1.06
same,normalized growth,[25],1.01
same,normalized growth,[26],0.858
same,normalized growth,[27],0.997
same,normalized growth,[28],1.02
same,normalized growth,[29],0.961
same,normalized growth,[30],0.986
same,normalized growth,[31],0.927
same,normalized growth,[32],0.966
same,normalized growth,[33],0.975
same,normalized growth,[34],0.977
same,normalized growth,[35],0.955
same,normalized growth,[36],0.97
same,normalized growth,[37],0.953
same,normalized growth,[38],0.94
same,normalized growth,[39],0.935
same,normalized growth,[40],0.97
same,normalized growth,[41],1
same,normalized growth,[42],0.849 (active)
same,normalized growth,[43],0.947
same,normalized growth,[44],0.959
same,normalized growth,[45],0.942
same,normalized growth,[46],0.979
same,normalized growth,[47],0.947
same,normalized growth,[48],0.963
same,normalized growth,[49],0.986
same,normalized growth,[50],0.96
same,normalized growth,[51],0.984
same,normalized growth,[52],0.939
same,normalized growth,[53],0.981
same,normalized growth,[54],0.973
same,normalized growth,[55],0.941
same,normalized growth,[56],0.971
same,normalized growth,[57],0.929
same,normalized growth,[58],0.967
same,normalized growth,[59],1.05
same,normalized growth,[60],0.994
same,normalized growth,[61],0.984
same,normalized growth,[62],0.95
same,normalized growth,[63],0.95
same,normalized growth,[64],0.92
same,normalized growth,[65],0.972
same,normalized growth,[66],0.886
same,normalized growth,[67],0.972
same,normalized growth,[68],0.977
same,normalized growth,[69],0.951
same,normalized growth,[70],0.972
same,normalized growth,[71],0.98
